# Data published in the supplement of paper PMC8728848.
# Many of the other results were omitted from the sample, so the strongest signals are more common in it than they were.
# How the values were obtained:
# Assay in all cases: glycan array binding signal (z-score within array); higher = stronger binding
# Details in all cases: glycan notation: IUPAC condensed, linker removed
# [1] = target: Fuc(a1-2)Gal(b1-3)[Fuc(a1-4)]GlcNAc(b1-3)[Gal(b1-4)GlcNAc(b1-6)]Gal(b1-4)Glc
# Outline: (§1)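 From the Consortium for Functional Glycomics database, 3228 arrays were curated, keeping only those whose protein sequence was available. Binding is given as a within-array Z-score averaged across arrays sharing a protein sequence and across linkers. Negative Z-scores can be read as non-binding.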
# [2] = target: Fuc(a1-2)Gal(b1-4)GlcNAc(b1-2)Man(a1-3)[Fuc(a1-2)Gal(b1-4)GlcNAc(b1-2)Man(a1-6)]Man(b1-4)GlcNAc(b1-4)GlcNAc
# Outline: as §1
# [3] = target: Fuc(a1-2)Gal(b1-4)GlcNAc(b1-3)Gal(b1-4)GlcNAc
# Outline: as §1
# [4] = target: Fuc(a1-2)Gal3S(b1-4)GlcNAc
# Outline: as §1
# [5] = target: Fuc(a1-2)[Gal(a1-3)]Gal(b1-4)[Fuc(a1-3)]Glc
# Outline: as §1
# [6] = target: Fuc(a1-2)[GalNAc(a1-3)]Gal(b1-4)GlcNAc(b1-3)GalNAc
# Outline: as §1
# [7] = target: Fuc(a1-3)[3dGal(b1-4)]Glc
# Outline: as §1
# [8] = target: Fuc(a1-3)[Gal(b1-4)]GlcNAc(b1-2)Man(a1-3)[Fuc(a1-3)[Gal(b1-4)]GlcNAc(b1-2)Man(a1-6)]Man(b1-4)GlcNAc(b1-4)GlcNAc
# Outline: as §1
# [9] = target: Fuc(a1-3)[Gal(b1-4)]GlcNAc(b1-2)Man(a1-3)[Fuc(a1-3)[Gal(b1-4)]GlcNAc(b1-2)Man(a1-6)]Man(b1-4)GlcNAc(b1-4)[Fuc(a1-6)]GlcNAc
# Outline: as §1
# [10] = target: Fuc(a1-3)[Gal3S(b1-4)]Glc
# Outline: as §1
# Fuc(a1-6)GlcNAc = target: Fuc(a1-6)GlcNAc
# Outline: as §1
# Gal(a1-2)Gal = target: Gal(a1-2)Gal
# Outline: as §1
# [11] = target: Gal(a1-3)Gal(b1-4)GlcNAc(b1-2)Man
# Outline: as §1
# Gal(b1-3)Gal(b1-4)GlcNAc = target: Gal(b1-3)Gal(b1-4)GlcNAc
# Outline: as §1
# [12] = target: Gal(b1-3)GalNAc(a1-3)[Fuc(a1-2)]Gal(b1-4)Glc
# Outline: as §1
# [13] = target: Gal(b1-3)GalNAc(a1-3)[Fuc(a1-2)]Gal(b1-4)GlcNAc
# Outline: as §1
# Gal(b1-3)GalNAc(b1-3)Gal = target: Gal(b1-3)GalNAc(b1-3)Gal
# Outline: as §1
# [14] = target: Gal(b1-3)GalNAc(b1-3)Gal(a1-4)Gal(b1-4)Glc
# Outline: as §1
# [15] = target: Gal(b1-3)GalNAc(b1-4)Gal(b1-4)Glc
# Outline: as §1
# [16] = target: Gal(b1-3)GalNAc(b1-4)Gal3S(b1-4)Glc
# Outline: as §1
# [17] = target: Gal(b1-3)GalNAc(b1-4)[Neu5Ac(a2-3)]Gal(b1-4)Glc
# Outline: as §1
# [18] = target: Gal(b1-3)GalNAc(b1-4)[Neu5Gc(a2-3)]Gal(b1-4)Glc
# Outline: as §1
# [19] = target: Gal(b1-3)GlcNAc(b1-3)Gal(b1-4)Glc
# Outline: as §1
# [20] = target: Gal(b1-3)[GlcNAc(b1-6)]GalNAc
# Outline: as §1
# [21] = target: Gal(b1-4)GlcNAc(b1-2)Man(a1-3)[GlcNAc(b1-4)][Gal(b1-4)GlcNAc(b1-2)Man(a1-6)]Man(b1-4)GlcNAc(b1-4)GlcNAc
# Outline: as §1
# [22] = target: Gal(b1-4)GlcNAc(b1-2)Man(a1-6)Man(b1-4)GlcNAc(b1-4)GlcNAc
# Outline: as §1
# [23] = target: Gal(b1-4)GlcNAc(b1-2)[Gal(b1-4)GlcNAc(b1-4)]Man(a1-3)[Gal(b1-4)GlcNAc(b1-2)Man(a1-6)]Man(b1-4)GlcNAc(b1-4)GlcNAc
# Outline: as §1
# [24] = target: Gal(b1-4)GlcNAc(b1-2)[Gal(b1-4)GlcNAc(b1-6)]Man(a1-6)[Gal(b1-4)GlcNAc(b1-2)Man(a1-3)]Man(b1-4)GlcNAc(b1-4)[Fuc(a1-6)]GlcNAc
# Outline: as §1
# Gal(b1-4)GlcNAc(b1-3)Fuc = target: Gal(b1-4)GlcNAc(b1-3)Fuc
# Outline: as §1
# [25] = target: Gal(b1-4)GlcNAc(b1-3)[Fuc(a1-3)GlcNAc(b1-6)]Gal(b1-4)Glc
# Outline: as §1
# [26] = target: Gal(b1-4)GlcNAc(b1-3)[Gal(b1-4)GlcNAc(b1-6)]Gal(b1-4)GlcNAc
# Outline: as §1
# [27] = target: Gal(b1-4)GlcNAc(b1-3)[Gal(b1-4)GlcNAc(b1-6)]Gal(b1-4)GlcNAc(b1-3)[Gal(b1-4)GlcNAc(b1-6)]Gal(b1-4)GlcNAc(b1-3)[Gal(b1-4)GlcNAc(b1-6)]Gal(b1-4)GlcNAc(b1-3)[Gal(b1-4)GlcNAc(b1-6)]Gal(b1-4)GlcNAc(b1-3)Gal(b1-4)Glc
# Outline: as §1
# [28] = target: Gal(b1-4)GlcNAc(b1-6)[Gal(b1-3)]GalNAc
# Outline: as §1
# [29] = target: Gal3S(b1-4)[Fuc(a1-3)]Glc
# Outline: as §1
# Gal6S(b1-3)GlcNAc6S = target: Gal6S(b1-3)GlcNAc6S
# Outline: as §1
# Gal6S(b1-4)Glc = target: Gal6S(b1-4)Glc
# Outline: as §1
# [30] = target: GalNAc(b1-3)Gal(a1-4)Gal(b1-4)GlcNAc
# Outline: as §1
# [31] = target: GalNAc(b1-4)Gal3S(b1-4)Glc
# Outline: as §1
# Glc(a1-2)Glc = target: Glc(a1-2)Glc
# Outline: as §1
binder,measurement,setting,value
"PNA (Arachis hypogaea), P02872 (protein) MKPFCVFLTFFLLLAASSKKVDSAETVSFNFNSFSEGNPAINFQGDVTVLSNGNIQLTNLNKVNSVGRVLYAMPVRIWSSATGNVASFLTSFSFEMKDIKDYDPADGIIFFIAPEDTQIPAGSIGGGTLGVSDTKGAGHFVGVEFDTYSNSEYNDPPTDHVGIDVNSVDSVKTVPWNSVSGAVVKVTVIYDSSTKTLSVAVTNDNGDITTIAQVVDLKAKLPERVKFGFSASGSLGGRQIHLIRSWSFTSTLITTTRRSIDNNEKKIMNMASA",glycan array binding signal (z-score),[1],-0.127
same,glycan array binding signal (z-score),[2],-0.116
same,glycan array binding signal (z-score),[3],-0.144
same,glycan array binding signal (z-score),[4],-0.183
same,glycan array binding signal (z-score),[5],-0.09
same,glycan array binding signal (z-score),[6],-0.177
same,glycan array binding signal (z-score),[7],-0.195
same,glycan array binding signal (z-score),[8],-0.106
same,glycan array binding signal (z-score),[9],-0.162
same,glycan array binding signal (z-score),[10],-0.195
same,glycan array binding signal (z-score),Fuc(a1-6)GlcNAc,-0.195
same,glycan array binding signal (z-score),Gal(a1-2)Gal,-0.169
same,glycan array binding signal (z-score),[11],-0.115
same,glycan array binding signal (z-score),Gal(b1-3)Gal(b1-4)GlcNAc,-0.001
same,glycan array binding signal (z-score),[12],6
same,glycan array binding signal (z-score),[13],8.53
same,glycan array binding signal (z-score),Gal(b1-3)GalNAc(b1-3)Gal,5.33
same,glycan array binding signal (z-score),[14],3.33
same,glycan array binding signal (z-score),[15],7.85
same,glycan array binding signal (z-score),[16],9.11
same,glycan array binding signal (z-score),[17],3.91
same,glycan array binding signal (z-score),[18],4.74
same,glycan array binding signal (z-score),[19],0.203
same,glycan array binding signal (z-score),[20],3.79
same,glycan array binding signal (z-score),[21],-0.309
same,glycan array binding signal (z-score),[22],-0.171
same,glycan array binding signal (z-score),[23],-0.118
same,glycan array binding signal (z-score),[24],-0.186
same,glycan array binding signal (z-score),Gal(b1-4)GlcNAc(b1-3)Fuc,-0.195
same,glycan array binding signal (z-score),[25],-0.247
same,glycan array binding signal (z-score),[26],-0.153
same,glycan array binding signal (z-score),[27],4.16
same,glycan array binding signal (z-score),[28],5.42
same,glycan array binding signal (z-score),[29],-0.222
same,glycan array binding signal (z-score),Gal6S(b1-3)GlcNAc6S,-0.244
same,glycan array binding signal (z-score),Gal6S(b1-4)Glc,-0.174
same,glycan array binding signal (z-score),[30],-0.197
same,glycan array binding signal (z-score),[31],-0.195
same,glycan array binding signal (z-score),Glc(a1-2)Glc,-0.195
